# “And” between values parts separate entries of the source, which are not always exact repeats. Equal values may be shown once. About 2,600 (16%) of roughly 16,000 compounds were called active. Another 20% or so got no clear call; they are omitted. Calls come from the whole dose curve; as a rule, active = well fitted curve in the direction sought with a large enough effect; inconclusive = small, poorly fitted or top-dose-only effect, or effect the other way; inactive = no such curve, though single readings can be large or run the other way. Not all results are given here.
# Target: Cytochrome P450 2D6 (Homo sapiens) (UniProt P10635)
# Sequence (P10635 whole entry, looked up): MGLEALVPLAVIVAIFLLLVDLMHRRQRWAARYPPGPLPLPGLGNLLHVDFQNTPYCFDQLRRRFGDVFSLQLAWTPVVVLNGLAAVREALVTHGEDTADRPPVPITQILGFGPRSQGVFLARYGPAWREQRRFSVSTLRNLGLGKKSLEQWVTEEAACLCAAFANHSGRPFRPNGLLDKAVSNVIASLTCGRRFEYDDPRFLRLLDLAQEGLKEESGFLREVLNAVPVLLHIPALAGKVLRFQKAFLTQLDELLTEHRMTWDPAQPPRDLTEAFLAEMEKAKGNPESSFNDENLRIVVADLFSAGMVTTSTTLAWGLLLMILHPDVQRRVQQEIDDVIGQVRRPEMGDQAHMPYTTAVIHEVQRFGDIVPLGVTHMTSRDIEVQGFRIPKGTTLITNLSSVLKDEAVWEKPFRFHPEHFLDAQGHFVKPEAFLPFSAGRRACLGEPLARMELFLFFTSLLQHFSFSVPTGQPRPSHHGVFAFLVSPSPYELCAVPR
# Experiment: Cytochrome panel assay with activity outcomes
# Conditions: recombinant CYP, pro-luciferin dealkylation, luminescence, p450-cyp2d6; series mostly up to 57.1 µM; activity, negative = inhibition: at the top concentration
# % is set by controls: 0 for no effect and ±100 for the full control effect.
Compound,"activity, negative = inhibition",AC50
O=C(Nc1cccn2ncnc12)c1ccc(Cl)cc1Cl,2.48% (inactive),
Cc1ccc(NCCC(=O)c2ccc(Cl)cc2)cc1C,-13% (inactive),
Cc1cnc(CNc2cc(-c3cccnc3)ncn2)cn1,-6.26% (inactive),
CCOc1ccccc1NC(=O)C(=O)NCC1CCCN1CC (stereo not given),-13.6% (inactive),
O=C(c1cnccn1)N1CCC[C@@]2(CCN(C(c3ccccc3)c3ccccc3)C2)C1,,10 µM (active)
COc1ccc2[nH]cc(CCNc3ncnc4ccc(-c5ccccc5C#N)cc34)c2c1,,7.94 µM (active)
CN(C)CCNc1ccccn1,-15.2% [at 11.4 µM] (inactive),
COCCN1C(=O)C(=O)/C(=C(/O)c2cccc(OC)c2)C1c1ccco1 (stereo not given),0.167% (inactive),
CC(C)(C)c1ccc(COC(=O)CNC(=O)CNC(=O)Cc2ccccc2)cc1,-17.8% (inactive),
O=C(Nc1cccc(Br)c1)/C(=C\c1cccnc1)NC(=O)c1ccco1,-9.37% (inactive),
COc1cc(/C=C2/C(=N)N3C=CSC3=NC2=O)ccc1OCCCOc1ccccc1C,,inactive
Nc1ncnc(N(c2ccccc2)C2CCCCC2)c1[N+](=O)[O-],19.7% (inactive),
O=S(=O)(c1ccc(Cl)cc1)c1cnc(-c2cccnc2)nc1-c1ccccc1,-0.701% (inactive),
Cc1ccc(C(=O)NC(=S)Nc2cc(-c3nc4ccccc4s3)ccc2C)cc1,5.16% (inactive),
CN1CCC[C@@H](CC2c3ccccc3Sc3ccccc32)C1,,0.316 µM (active)
CCOc1c2ccc(C(=O)NCc3ccccc3OC)cc2nn1CC,-13.2% (inactive),
Cc1cccc(NC(=O)c2cccc(N3C(=O)C4C5CCC(C5)C4C3=O)c2)c1C (stereo not given),4.27% (inactive),
Cc1ccc(S(=O)(=O)N[C@H]2COC(=O)[C@H](C)COC(=O)[C@H](C)NC(=O)C/C=C\[C@H]2C)cc1,12.2% [at 11.4 µM] (inactive),
CO[C@H]1COC(=O)C/C=C\[C@H](C)[C@@H](NS(=O)(=O)c2ccc(C)cc2)COC(=O)C/C=C\[C@@H]1C,3.82% [at 11.4 µM] (inactive),
O=C(O)c1ccccc1N[C@H](c1ccccc1)c1ccc2cccnc2c1O,-6.89% [at 11.4 µM] (inactive),
O=C(Nc1c2c(nn1-c1ccc(F)cc1)CS(=O)(=O)C2)C12CC3CC(CC(C3)C1)C2,-0.0135% (inactive),
NC(Cc1ccccc1)=NCC(=O)O,9.41% [at 11.4 µM] (inactive),
Cc1cc(NC(=O)c2cc(C(C)C)on2)no1,20.3% (inactive),
Cc1noc(N)c1C(=O)Nc1ccc(F)cc1,-8.7% (inactive),
CCCCN1C(=O)C(NC(=O)C2CC2)(C(F)(F)F)C2=C1CC(C)(C)CC2=O (stereo not given),8.85% (inactive),
COCCn1c(=O)c(CCc2ccccc2)nc2cnc(OC)nc21,-5.74% (inactive),
Cc1cc(C(F)(F)F)nn1CC(=O)Nc1cccnc1,,12.6 µM (active)

Compound,"activity, negative = inhibition",AC50
Cc1nn(CC(O)COc2ccc3c(c2)CCC3)c(C)c1Br (stereo not given),-17% (inactive),
O=S(=O)(c1cccc(-c2nnc(-c3ccc(Br)cc3)o2)c1)N1CCCCCC1,-13.3% (inactive),
CC(C)(C)c1cc2cccnc2n1Cc1cccc(F)c1,,1.26 µM (active)
N#C/C(=C\c1ccc(N2CCCC2)c([N+](=O)[O-])c1)c1nc2ccccc2[nH]1,,0.631 µM (active)
Cn1cccc1C(=O)N1CCC2(CC1)CN(Cc1ccc(C#N)cc1)C2,4.08% (inactive),
O=Nc1ccc(NOC(=O)c2ccc(Br)cc2)cc1,8.91% (inactive),
Cc1noc(C)c1-c1nccc(N(C)C)n1,9.87% (inactive),
CNc1oc(-c2cccs2)nc1C#N,-4.23% (inactive),
COc1c(F)c(F)c(C(=O)O)c(Nc2ccc(C)cc2)c1F,-9.49% (inactive),
CC(=O)c1nnn(-c2nc(N)nc(N(c3ccccc3)c3ccccc3)n2)c1C,-23% (inactive),
CCOC(=O)CNc1c(-c2ccccc2)nc2ccc(Cl)cn12,,7.94 µM (active)
COc1ccccc1CN(Cc1cc2cc3c(cc2[nH]c1=O)OCCO3)Cc1nnnn1Cc1ccco1,,14.1 µM (active)
CCOC(=O)c1cc(NC(=O)c2ccc(C)cc2)c(=O)oc1-c1ccccc1,4.01% (inactive),
COc1cccc(-c2ccc3ncnc(N(C)C)c3c2)c1,,10 µM (active)
Cc1c(C(=O)Nc2ccc(OCc3ccccc3)cc2)cccc1[N+](=O)[O-],-5.06% (inactive),
Cc1cc(NC(=O)COC(=O)c2ccc(S(=O)(=O)N3CCCc4ccccc43)cc2)no1,-20.2% (inactive),
CN1CCC(=C2c3ccccc3CC(=O)c3sccc32)CC1,,7.94 µM (active) and 3.16 µM (active) and 5.01 µM (active)
O=C(Nc1nnc(SCc2ccc(Cl)cc2Cl)s1)C1COc2ccccc2O1 (stereo not given),-7.07% (inactive),
COc1cccc(Cn2c(=O)c(-c3ccc(Cl)cc3)nc3cnc(OC)nc32)c1,-8.08% (inactive),
CCOC(=O)C1=C(CSc2nc3ccccc3s2)NC(=O)NC1c1cc(C)ccc1C (stereo not given),-7.88% (inactive),
Cc1nnc(-c2cnn(-c3ccccc3)c2N)n1Cc1ccncc1,22.1% (inactive),
COc1cccc(-c2nccc(-n3ccnc3)n2)c1,,7.94 µM (active)
Cc1ccc2nc(SCC(=O)Nc3nnc(SCC(N)=O)s3)[nH]c2c1,-2.41% (inactive),
Cc1ccccc1NC(=O)c1ccc(N/N=C/c2ccccc2O)c([N+](=O)[O-])c1,7.35% (inactive),
CCN1CCN(S(=O)(=O)c2ccc(Cl)c(C(=O)Nc3nnc(CC(C)C)s3)c2)CC1,-26.9% (inactive),
O=C(CSCc1ccccc1Cl)NNC(=O)c1ccccc1,1.46% (inactive),
N/C(=N\O)C1COc2ccccc2O1 (stereo not given),-13.4% (inactive),

Compound,"activity, negative = inhibition",AC50
COC(=O)N1CCC2(CCCN(Cc3ccccc3OC)C2)CC1,,3.16 µM (active)
Cc1ccc(NC(=O)C(=O)NCc2ccc(/C=C(/C#N)C(=O)NCc3cccnc3)o2)cc1,-9.29% (inactive),
Cc1cc(NC(=O)CCN2C(=O)C3C4CCC(C4)C3C2=O)c(C)cc1Br (stereo not given),5.69% (inactive),
CN=C1S/C(=C\c2ccc(Sc3ccc(Cl)cc3)o2)C(=O)N1C,-2.93% (inactive),
N=C(N)SCc1ccc(Cl)cc1Cl (tested in a mixture with another compound),,3.16 µM (active)
CCCCC1=NN2C(=N)CC(=O)N=C2S1,-6.74% (inactive),
COC(=O)c1ccccc1NC(=O)c1ccc(Cn2cc(Cl)cn2)o1,-0.222% (inactive),
C/C(CCN1CCc2nc(-c3ccccc3)c(-c3ccccc3)cc2C1)=N\OC[C@@H](O)[C@@H]1O[C@@H]2OC(C)(C)O[C@@H]2[C@H]1O,12.8% [at 11.4 µM] (inactive),
CCCc1nn(-c2ccccc2)c2c1C(c1cccs1)C(C#N)=C(N)O2 (stereo not given),-4.88% (inactive),
O=C(O)CN(CCN(CC(=O)O)CC(=O)O)CC(=O)O.[Cu],2.44% [at 11.4 µM] (inactive),
Cc1cccc(CNc2ncncc2-c2cccc(NS(C)(=O)=O)c2)c1,,20 µM (active)
COC(=O)[C@@]1(Cc2ccc(OC)cc2)[C@H]2c3cc(C(=O)N4CCCC4)n(CCCNc4ncc(C(F)(F)F)cc4Cl)c3C[C@H]2CN1C(=O)c1ccccc1,-12.2% (inactive),
Oc1ccc2ccccc2c1Cc1c(O)ccc2ccccc12,3.09% [at 11.4 µM] (inactive),
COc1ccc2[nH]cc(CCNc3nc(-c4ccc(N(C)C)cc4)nc4ccccc34)c2c1,,7.94 µM (active)
CCC(C)OC(=O)C1=C(C)NC(=O)CC1c1ccccc1OC (stereo not given),-6.88% (inactive),
O=C(Oc1ccccc1[N+](=O)[O-])c1cccnc1,-12.6% (inactive),
Cc1ccccc1-c1cc(C(=O)n2cccn2)c2cc(Cl)ccc2n1,-13.5% (inactive),
Cc1cccc(C)c1NC(=O)CS(=O)CC(=O)Nc1ccc(F)cc1F (stereo not given),-20.9% (inactive),
Cc1ccccc1N1CCN(S(=O)(=O)C[C@@]23CC[C@H](C[C@H]2NC(=O)[C@@H](N)CCS(C)(=O)=O)C3(C)C)CC1,-4.72% (inactive),
CO[C@@H]1COC(=O)[C@@H](CCSC)NC(=O)C/C=C\[C@@H](C)COC(=O)[C@H](C)NC(=O)C/C=C\[C@H]1C,6.23% [at 11.4 µM] (inactive),
O=C1c2cccc3c(Cl)ccc(c23)C(=O)N1O,10.7% (inactive),
CSc1nc2n(n1)C(c1cc(Br)ccc1F)C(C(=O)N(C)C)=C(C)N2 (stereo not given),6.18% (inactive),
Cc1cc(N2C(=O)C(O)=C(C(=O)c3cccs3)C2c2cccc(O)c2)no1 (stereo not given),-3.43% (inactive),
CCc1cccc2c(C=C(C#N)C#N)cn(CC(=O)N3CCCC3)c12,10.2% (inactive),
OCC1CCCN(Cc2ccc(-c3ccccc3)cc2)C1 (stereo not given),,0.1 µM (active)
CCC(=O)O[C@H](CC(=O)O)C[N+](C)(C)C,8.38% (inactive),
COCCn1c(=O)c(-c2ccc(Cl)cc2)nc2cnc(Nc3ccccc3)nc21,-2.28% (inactive),

Compound,"activity, negative = inhibition",AC50
O=C(CCCN1C(=O)C2C3C=CC(C3)C2C1=O)N1CCN(c2ccccc2)CC1 (stereo not given),0.827% (inactive),
COc1ccc2nc(N3C(=O)CC(Cc4ccc(Cl)cc4)C3=O)sc2c1 (stereo not given),-13.6% (inactive),
Cc1n[nH]c(C)c1S(=O)(=O)N1CCC(C(=O)O)CC1,9.86% (inactive),
Cc1ccccc1-c1nc(N(C)C)c2ccccc2n1,,12.6 µM (active)
O=C(O)[C@@H]1[C@@H](C(=O)NCc2ccccn2)[C@@H]2C=C[C@@H]1O2,8.57% [at 11.4 µM] (inactive),
COC(=O)c1c(-n2c(C)cc(C=O)c2C)sc2c1CCCC2,-0.395% (inactive),
O=C(Nc1cccc(F)c1)N1CC[C@@]2(CCCN(C(=O)c3cc(C(F)(F)F)cc(C(F)(F)F)c3)C2)C1,0.812% (inactive),
OC[C@H](S)CS,19.8% [at 11.4 µM] (inactive),
O=C(O)c1cc(S(=O)(=O)N2CCCCC2)ccc1F,7.06% (inactive),
COC(=O)c1cc(C#N)c(NCc2ccc(Cl)cc2Cl)nc1C,3.04% (inactive),
COc1cccc(Nc2ncc3nc(-c4ccccc4)c(=O)n(Cc4cccs4)c3n2)c1,11.2% (inactive),
Cc1cc(C(=O)CC#N)c(C)n1CC(F)(F)F,8.26% (inactive),
O=c1c(C=Nc2cccc(C(F)(F)F)c2)c[nH]n1-c1cccc(Cl)n1,-18.9% (inactive),
Cc1cc(NC(=O)CSc2nnc(-c3ccccc3)n2Cc2ccco2)no1,-9.41% (inactive),
C/C(=N/Nc1ccc2ccccc2n1)c1ccccc1O,,0.794 µM (active)
COc1ccc2nc(NC(=O)CSc3nnc(C)s3)sc2c1,-7.57% (inactive),
O=C(COC(=O)c1cccc(S(=O)(=O)N2CCOCC2)c1)Nc1nc(-c2ccccc2Cl)cs1,-27.2% (inactive),
Cc1ccc(NC(=O)Nc2ncccc2C)cc1,-25.7% (inactive),
Fc1ccc(Cn2c(SCc3ccc(F)c(C(F)(F)F)c3)nnc2C(F)(F)F)cc1,,15.8 µM (active)
CCCCN1C2=NCCCN2c2ccccc21,,5.01 µM (active)
CC(=O)SC[C@@H](Cc1ccccc1)C(=O)NCC(=O)OCc1ccccc1,,0.316 µM (active)
O=C(NCCc1c[nH]c2ccccc12)[C@@H]1C[C@H]1[C@@H](NP(=O)(c1ccccc1)c1ccccc1)c1ccccc1,-5.26% (inactive),
C=CCn1c(SCc2ccccc2)nc2scc(-c3ccc(C)o3)c2c1=O,-9.49% (inactive),
CC1=C(C(=O)NCCN2CCN(C)CC2)C2(CCC(C)CC2)OC1=O (stereo not given),2.54% (inactive),

# From PubChem BioAssay AID1851 (National Center for Advancing Translational Sciences (NCATS), 2009)
